“And” between values parts separate entries of the source, which are not always exact repeats. Equal values may be shown once. Among all 5,500 compounds or so, about 2,000 (36%) were called active. About 18% were inconclusive and are not listed. Rule as the data show it: active = normalized growth mostly below about 0.91 (no sharp cut-off); inconclusive = no clear call, values can overlap the other calls; inactive = mostly above about 0.92. The list shows a part of the results.
Assay: chemical genetic growth profiling, strain panel (AID 1159580);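 also: tested at 20 µM; growth read once vehicle control cultures reached saturation at 30 °C; 1 = growth at the plate median or of vehicle wells; lower values mean less growth of the strain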
Settings: S. cerevisiae deletion strains, growth OD

Measured: normalized growth

CC[C@H](/C=C/C(C)C1CCC2C3CCC4=CC(=O)CC[C@]4(C)C3CC[C@]12C)C(C)C (some centres not stated)
inactive: locus YBR021W, strain FUR4, hits give low values 1.01 | locus YBR229C, strain ROT2, hits give low values 1 | locus YCL029C, strain bik1, hits give low values 1.02 | locus YDL035C, strain GPR1, hits give low values 1.02 | locus YDL074C, strain BRE1, hits give low values 1.02 | locus YDL101C, strain DUN1, hits give low values 1.01 | locus YDL134C, strain PPH21, hits give low values 1.03 | locus YDL185W, strain tfp1, hits give low values 1.01 | locus YDL192W, strain arf1, hits give low values 1 | locus YDR101C, strain arx1, hits give low values 1.01 | locus YDR162C, strain NBP2, hits give low values 1.03 | locus YDR318W, strain mcm21, hits give low values 1 | locus YDR388W, hits give low values 1.01 | locus YDR502C, strain sam2, hits give low values 1.02 | locus YEL061C, strain CIN8, hits give low values 1 | locus YER110C, hits give low values 1 | locus YER155C, strain BEM2, hits give low values 1.01 | locus YER167W, strain BCK2, hits give low values 1.02 | locus YGL078C, strain dbp3, hits give low values 1.01 | locus YGL086W, strain mad1, hits give low values 0.997 | locus YGL248W, strain PDE1, hits give low values 1.02 | locus YGR078C, strain PAC10, hits give low values 1.03 | locus YGR135W, strain pre9, hits give low values 1 | locus YGR252W, strain gcn5, hits give low values 1.01 | locus YHR030C, strain SLT2, hits give low values 1.01 and 1.1 | locus YHR079C, strain IRE1 (second series), hits give low values 0.991 | locus YHR079C, strain IRE1, hits give low values 1.07 | locus YHR094C, strain hxt1, hits give low values 0.99 | locus YHR129C, strain ARP1, hits give low values 1.01 | locus YHR200W, strain rpn10, hits give low values 1 | locus YIL066C, strain RNR3, hits give low values 1.03 | locus YIL073C, strain SPO22, hits give low values 1.05 | locus YIL125W, strain kgd1, hits give low values 1.01 | locus YIR030C, strain dcg1, hits give low values 1 | locus YJL095W, strain BCK1, hits give low values 1.02 and 1.05 | locus YJL134W, strain LCB3, hits give low values 1.01 | locus YJL168C, strain set2, hits give low values 1 | locus YJL187C, strain SWE1 (second series), hits give low values 1.02 | locus YJR043C, strain POL32, hits give low values 1.03 | locus YJR066W, strain TOR1, hits give low values 0.985 | locus YJR075W, strain HOC1, hits give low values 1.02 | locus YKL009W, strain mrt4, hits give low values 1.04 | locus YKL068W, hits give low values 1.01 | locus YKL085W, strain MDH1 (second series), hits give low values 1.01 | locus YKL085W, strain MDH1, hits give low values 1.01 | locus YKL190W, strain CNB1, hits give low values 1.01 | locus YKR001C, strain vps1, hits give low values 1.02 | locus YLR039C, strain RIC1, hits give low values 1.07 | locus YLR058C, strain SHM2, hits give low values 1.01 | locus YLR102C, strain apc9, hits give low values 0.999 | locus YLR113W, strain HOG1, hits give low values 1.04 | locus YLR262C, strain YPT6, hits give low values 1.06 | locus YLR268W, strain sec22, hits give low values 1.02 | locus YLR330W, strain CHS5, hits give low values 1.01 | locus YLR342W, strain FKS1 (second series), hits give low values 0.996 | locus YLR371W, strain rom2, hits give low values 1.02 | locus YLR418C, strain cdc73, hits give low values 1.01 | locus YML016C, strain PPZ1, hits give low values 1 | locus YML032C, strain rad52, hits give low values 1.01 | locus YML124C, strain tub3, hits give low values 1 | locus YMR078C, strain ctf18, hits give low values 1 | locus YMR223W, strain ubp8, hits give low values 1.01 | locus YMR263W, strain SAP30, hits give low values 1.01 | locus YMR307W, strain GAS1, hits give low values 1.04 | locus YNL067W, strain RPL9B, hits give low values 1.02 | locus YNL153C, strain GIM3, hits give low values 1.01 | locus YNL183C, strain NPR1, hits give low values 0.996 | locus YNL233W, strain BNI4, hits give low values 1.02 | locus YNL250W, strain rad50, hits give low values 1 | locus YNL271C, strain bni1, hits give low values 1.01 | locus YNL298W, strain CLA4, hits give low values 1 | locus YNL307C, strain MCK1, hits give low values 1.01 | locus YNL322C, strain KRE1, hits give low values 1.02 | locus YNR052C, strain pop2, hits give low values 1.01 | locus YOL006C, strain TOP1, hits give low values 1.13 | locus YOL012C, strain htz1 1.25 | locus YOL147C, strain pex11, hits give low values 1 | locus YOR061W, strain CKA2, hits give low values 1.01 | locus YOR069W, strain VPS5, hits give low values 1.01 | locus YOR136W, strain idh2, hits give low values 1 | locus YOR144C, strain elg1, hits give low values 0.994 | locus YOR184W, strain ser1, hits give low values 0.999 | locus YOR231W, strain MKK1, hits give low values 1.08 | locus YOR316C, strain cot1, hits give low values 1 | locus YPL055C, strain LGE1, hits give low values 1.04 | locus YPL241C, strain CIN2, hits give low values 1.01 | locus YPL256C, strain CLN2, hits give low values 1.03 | locus YPR119W, strain clb2, hits give low values 1 | locus YPR141C, strain kar3, hits give low values 1.01 | locus YPR163C, strain tif3, hits give low values 1.01 | locus YPR167C, strain met16, hits give low values 1.03 | strain wtn01, hits give low values 0.992

From PubChem BioAssay AID1159580 (chemical genetic matrix, 2015)
